From PubChem BioAssay (EPA / NIEHS)
Results filed as inconclusive are left out. Active and inactive are the calls of the source. How the source made its calls: active means hit-call score of the fitted dose curve at least 0.9, where 1 is the maximum; inconclusive means response in the unintended direction; inactive means score below 0.9.

What was measured:
[1] = TOX21_p53_BLA_p2_viability: Viability Assessment in the Tox21 HCT-116 p53 Agonism Beta-lactamase Assay, Phase 2 (AID 2283591);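 further: actives lower the ATP signal meaning cytotoxicity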
Procedure, shortened: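 HCT-116 p53-bla cells (4000/well) rested 5 h at 37C, then received compounds in DMSO (217-fold dilution) for 16 h at 37C, 5% CO2. After the CCF4 read, CellTiter-Glo was added; ATP luminescence was read after 30 min at room temperature.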

[2] = target: Cellular tumor antigen p53 (Homo sapiens) (UniProt P04637); assay: TOX21_p53_BLA_p2_ratio: Tox21 HCT-116 p53 Agonism Beta-lactamase Assay, Ratio, Phase 2 (AID 2283592)
Procedure, shortened: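 An inducible beta-lactamase reporter in HCT116 cells signals p53 pathway activation. After 16 h chemical exposure at 37C, cells load CCF4-AM substrate for 2 h at room temperature; activity is the cleaved/uncleaved emission ratio relative to DMSO.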

[3] = target: Cellular tumor antigen p53 (Homo sapiens) (UniProt P04637); assay: TOX21_p53_BLA_p3_ratio: Tox21 HCT-116 p53 Agonism Beta-lactamase Assay, Ratio, Phase 3 (AID 2283596)
Procedure, shortened: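 HCT116 p53-bla cells (4000/well) given compound in DMSO (217-fold dilution) after 5 h, incubated 16 h at 37C. CCF4-AM substrate 2 h at room temperature; 460/530 nm emission ratio, gain fitted against DMSO.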

[4] = TOX21_p53_BLA_p4_viability: Viability Assessment in the Tox21 HCT-116 p53 Agonism Beta-lactamase Assay, Phase 4 (AID 2283597);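 further: hits lower the luminescence signal meaning cytotoxicity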
Procedure, shortened: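 Compound exposure of HCT116 cells lasts 16 h at 37C, 5% CO2, with DMSO stocks diluted 217-fold. Cellular ATP is then quantified by CellTiter-Glo luminescence after 30 min at room temperature.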

[5] = target: Cellular tumor antigen p53 (Homo sapiens) (UniProt P04637); assay: TOX21_p53_BLA_p5_ratio: Tox21 HCT-116 p53 Agonism Beta-lactamase Assay, Ratio, Phase 5 (AID 2283599)
Procedure, shortened: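 HCT-116 cells carrying a p53-inducible beta-lactamase reporter were seeded at 4000 cells/well and dosed after 5 h with compound in DMSO (217-fold dilution). After 16 h at 37C, CCF4-AM substrate was added for 2 h, and the 460/530 nm emission ratio was scored as gain-of-signal versus DMSO.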

[6] = TOX21_p53_BLA_p3_viability: Viability Assessment in the Tox21 HCT-116 p53 Agonism Beta-lactamase Assay, Phase 3 (AID 2283593);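 further: cells exposed to compound for 16 h before reading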
Procedure, shortened: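 HCT-116 cells (4000/well) rested 5 h at 37C, then got DMSO compounds by pin tool (217-fold dilution) for 16 h at 37C, 5% CO2. After the bla read, CellTiter-Glo was added and luminescence read at 30 min, room temperature.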

[7] = target: Cellular tumor antigen p53 (Homo sapiens) (UniProt P04637); assay: TOX21_p53_BLA_p4_ratio: Tox21 HCT-116 p53 Agonism Beta-lactamase Assay, Ratio, Phase 4 (AID 2283601)
Procedure, shortened: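 HCT116 cells carrying an inducible beta-lactamase reporter were plated at 4000 cells/well, rested 5 h, then exposed to compounds in DMSO (217-fold dilution) for 16 h at 37C. CCF4-AM substrate was loaded 2 h at room temperature; 460/530 nm emission ratio scored gain-of-signal versus DMSO.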

Measured: outcome

Sequence of Cellular tumor antigen p53 (Homo sapiens) (P04637 whole entry, looked up): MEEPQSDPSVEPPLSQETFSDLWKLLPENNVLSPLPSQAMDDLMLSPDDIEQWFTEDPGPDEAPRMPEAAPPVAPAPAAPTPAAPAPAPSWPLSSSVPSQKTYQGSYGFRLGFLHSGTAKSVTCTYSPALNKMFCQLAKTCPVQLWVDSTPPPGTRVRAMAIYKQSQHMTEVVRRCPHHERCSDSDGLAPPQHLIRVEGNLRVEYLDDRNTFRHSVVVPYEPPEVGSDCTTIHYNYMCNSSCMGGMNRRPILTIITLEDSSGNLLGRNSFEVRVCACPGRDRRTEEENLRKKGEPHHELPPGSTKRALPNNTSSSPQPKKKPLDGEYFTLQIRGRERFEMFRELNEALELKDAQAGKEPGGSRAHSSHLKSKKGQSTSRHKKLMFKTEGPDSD

CN=C(N)NC(=O)Nc1c(C)cccc1C
inactive: [1] | [2] | [3] | [4]

C[N+](C)(C)CCOC(=O)CCC(=O)OCC[N+](C)(C)C
not listed: [6] | [7]
inactive: all other assays above

CCCOCCOCCO
not listed: [3] | [4]
inactive: all other assays above
